Source: PubChem
This is one part of a sample in which hits are shown more often than they occur.
HttQ103 aggreg = qHTS Multiplex Assay to Identify Dual Action Probes in a Cell Model of Huntington: Aggregate Formation (GFP) | PC12 HttQ103-GFP aggregates, Acumen cytometry, 40 h | Potency, µM (highest dose often 46.1 µM), without a hit: top-dose activity change, negative = inhibition, most hits filed as inhibitors | actives 1.1% (n = 220,000) | AID 1688, 2009; further: potency means the concentration at half of the fitted maximal effect; on the % scale 0 is the no-effect control and ±100 the full control effect; nearly all actives have a fitted effect of over 60% in size
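PC12 cells stably carrying ecdysone-inducible HTT exon 1 Q103–GFP were induced with tebufenozide (100 nM final) and treated with library compounds in titration. GFP aggregates in lysates were counted by laser scanning cytometry.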
HTT ATP protect = qHTS Multiplex Assay to Identify Dual Action Probes in a Cell Model of Huntington: Cytoprotection (ATP). actives 0.14% (n = 230,000). PC12 HTT-Q103 induced, cytoprotection, ATP luminescence, 40 h. Potency, µM (series often up to 56.4 µM), inactives show cytoprotection (ATP increase), hits mostly activators; further: potency means the concentration at half of the fitted maximal effect; % of control where 0% means no effect; nearly all actives have a fitted effect of over 45% in size
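Huntington model: PC12 line, ecdysone-inducible HTTQ103 exon1–GFP, tebufenozide 100 nM. Test articles in a dose series. Endpoint luminescence from cellular ATP.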
GALK inh = qHTS Assay for Inhibitors of Human Galactokinase (GALK). P51570. Purified GALK, Kinase-Glo residual ATP luminescence. Potency, µM (highest dose often 57.5 µM), for the others: at the top dose activity change, negative = inhibition, most hits filed as inhibitors. actives 0.007% (n = 270,000). AID 1868, 2009; further: potency means the concentration at half of the fitted maximal effect; on the % scale 0 is the no-effect control and ±100 the full control effect
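The enzyme phosphorylates galactose (100 uM) using ATP (35 uM); inhibition is detected as higher residual ATP, quantified by bioluminescence after 1 h reaction at room temperature, pH 8.0.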
PI4K2A inh = qHTS for small molecular inhibitors of PI4K2A; actives 0.13% (n = 420,000); activity change, negative = inhibition, % at 76.9 µM; purified PI4K2A, ADP-Glo luminescence, 1 h; stronger effect = lower value; Phosphatidylinositol 4-kinase type 2-alpha (Homo sapiens), Q9BTU6; in the data active means activity change below about -50%; inconclusive means mostly about -30% to -49%;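 further: -100% = wells without enzyme as full effect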
Target sequence (Q9BTU6 whole entry, looked up): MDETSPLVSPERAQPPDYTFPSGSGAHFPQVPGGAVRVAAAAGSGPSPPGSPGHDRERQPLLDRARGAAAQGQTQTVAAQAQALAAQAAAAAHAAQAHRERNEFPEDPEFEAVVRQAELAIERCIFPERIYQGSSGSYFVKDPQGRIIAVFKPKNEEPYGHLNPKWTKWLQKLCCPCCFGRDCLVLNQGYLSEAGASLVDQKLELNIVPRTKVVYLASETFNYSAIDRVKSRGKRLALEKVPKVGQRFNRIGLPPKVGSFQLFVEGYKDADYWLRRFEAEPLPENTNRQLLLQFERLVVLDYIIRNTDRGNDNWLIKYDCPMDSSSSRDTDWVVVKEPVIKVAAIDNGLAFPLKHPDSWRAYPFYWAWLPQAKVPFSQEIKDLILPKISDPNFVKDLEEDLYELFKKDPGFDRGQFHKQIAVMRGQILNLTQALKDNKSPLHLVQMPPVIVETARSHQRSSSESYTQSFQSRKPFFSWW
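Compounds are screened against recombinant PI4K2A using PI as substrate and ATP, the latter dispensed at 300 microM. Reactions run one hour at ambient temperature before ADP-Glo detection; full inhibition defined by wells lacking enzyme.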
Numbers without * were called inactive; ? = inconclusive; . = no result given; ! = a repeat was not active; [ ] = dose if it differs, or a comment. Unless noted, the call rests on the fitted dose curve; in most records, active means well fitted curve in the direction sought with a large enough effect; inconclusive means small, poorly fitted or top-dose-only effect, or another doubt; inactive means no such curve, though single readings can be large; an effect the other way counts as inactive or inconclusive.

SMILES | HttQ103 aggreg | HTT ATP protect | GALK inh | PI4K2A inh
CC1CCCCN1c1ncnc(N)c1[N+](=O)[O-] (stereo unspecified) | 10µM* | 10.8% | 6.6% | -10.8
CCCc1ccc(S(=O)(=O)NCCc2ccncc2)cc1 | ? | -4.6% | 0.7% | 0.5
O=C(Nc1ccccc1Cl)N1CCN(c2ccc3nnc(-c4ccccc4)n3n2)CC1 | ? | -29.5% | 2.1% | 2.4
O=C(N/N=C/c1ccc([N+](=O)[O-])cc1)c1cccs1 | 9.6%[9.22 µM] | 16.8%[10 µM] | 1.6% | 4.6
CC(C)Cc1csc(NC(=O)c2ccc(Cl)cc2)c1C(=O)O | 22.4µM* | 10.8%[10 µM] | -2.4% | 1.9
COC(=O)c1c(C)[nH]c(C)c1-c1ccccc1Cl | 8.91µM* | -14.7% | 0.0% | -5.3
COc1cc(O)oc1C=Nc1ccc(Cl)cc1 | 9.0% | -2.3% | -1.4% | -1.8
Cc1[nH]n(-c2ccccc2)c(=O)c1/C=N/NC(=O)c1cccc([N+](=O)[O-])c1 | 5.62µM* | -64.0%[10 µM] | -0.4% | 4.4
COc1ccc(-c2cc(N3CCCC3)n3ncnc3n2)cc1 | -31.3% | -11.6% | -1.5% | -5.5
O=C(CCl)Nc1cccc(-c2cnc3ccccc3n2)c1 | 25.1µM* | -68.9% | -4.5% | 2.1
Cc1ccc(Cl)cc1N1CCN(C(=O)c2cc3ccc4cccnc4c3[nH]2)CC1 | . | . | . | -75.6*
C=CCN=c1scc(-c2ccc3c(c2)NC(=O)CO3)n1/N=C(\C)c1ccccn1 | 5.01µM* | -52.7%[10 µM] | 1.1% | 1.2
COc1cc(NC(=O)Nc2ccc3c(c2)OCO3)cc(OC)c1OC | 11.3% | 6.3% | 0.9% | 0.6
CN(C)c1ccccc1C(=O)N1CCCC(C(=O)c2ccc3ccccc3c2)C1 (stereo unspecified) | 31.6µM* | 9.4% | 6.4% | 4.6
CCCCCC(=O)Nc1cc(S(=O)(=O)O)cc2cc(S(=O)(=O)O)cc(O)c12 | . | . | . | -59.1*
CNc1nc(-c2ccccn2)nnc1-c1ccccc1 | ? | -45.7%[10 µM] | -0.2% | ?
COC(=O)[C@]12C[C@H](CC(=O)NCC3CCCCC3)C(=O)N(Cc3cccc4ccccc34)C1=C[C@H](COCc1ccccc1)O[C@@H]2C | . | . | . | -2.9
CCN1CCS/C1=C/C=C/C1=[N+](CC)CCS1 | 0.501µM* | -25.4%[10 µM] | -0.1% | -8.1
Cc1ccc(-c2[nH]ncc2/C=N/n2c(COc3ccccc3)nc3ccccc3c2=O)cc1 | 3.1% | -22.5%[10 µM] | 0.4% | 3.1
COc1ccc(C2C(C#N)=C(N)Oc3cc(O)ccc32)cc1 (stereo unspecified) | . | . | . | 0.0
CCN(Cc1ccccc1)S(=O)(=O)c1ccc(C(=O)Nc2nnc(-c3ccccc3OC)o2)cc1 | 22.4µM* | 5.8%[10 µM] | 0.3% | 6.7
O=C(CN1CCN(Cc2ccccc2F)C1=O)NCc1ccco1 | 0.126µM* | 9.5% | -0.9% | -1.2
Cc1ccccc1Nc1ncnc2c1cnn2-c1ccccc1 | ? | -28.5%[10 µM] | 0.2% | 0.1
CC(=O)NC(c1ccccc1)c1cc([N+](=O)[O-])c2cccnc2c1O (stereo unspecified) | 2.82µM* | -42.3%[10 µM] | 0.5% | -15.3
Cc1ccc(-n2c(SCC(=O)Nc3ccccc3-c3ccccc3)nnc2-c2ccccn2)cc1 | . | . | . | 0.2
SMILES | HttQ103 aggreg | HTT ATP protect | GALK inh | PI4K2A inh
COc1ccc(C(=O)O/N=C(\N)c2ccccc2)cc1 | . | . | 23.9% | -66.6*
COc1cc(NS(=O)(=O)c2ccc(N)cc2)nc(C)n1 | . | . | . | -0.9
C#CCNC(=O)C[C@H]1C[C@@]2(C(=O)OC)C(=C[C@H](C(C)(C)C)O[C@@H]2C)N(Cc2cccc3ccccc23)C1=O | . | . | . | 1.3
Cn1cc(-c2ccccc2C(N)=O)c(=O)c2cc(Cl)ccc21 | 9.0% | 11.0%[10 µM] | -0.5% | -1.4
Cc1ccc(-c2nc(NC(=O)CSc3nnc(C)s3)ns2)cc1 | ? | 0.2% | 1.9% | -3.1
Clc1ccc(C(Cn2ccnc2)OCc2ccc(Sc3ccccc3)cc2)c(Cl)c1 (stereo unspecified) | . | . | . | -0.7
CCCC1CCC2(CC1)CCC2OC(=O)Nc1cccc(C(F)(F)F)c1 (stereo unspecified) | . | . | . | -1.6
CCCCN(CC)S(=O)(=O)c1cccc2cccnc12 | . | 15.2% | . | .
Cc1cccc(C#Cc2ccccc2)n1 | . | -130.9% | . | -50.4*!
Cc1nnc(SCC(=O)Nc2nsc(-c3ccccc3)n2)s1 | 12.6µM* | -2.7%[0.074 µM] | 0.1% | -1.2
CCC(NC(=O)CCCN1C(=O)COc2ccc(C)cc21)c1ccccc1 (stereo unspecified) | . | . | . | 3.8
COc1cccc(/C=N/Nc2ccc(C(=O)O)cc2)c1O | 31.1% | -124.7% | 13.4% | -73.0*
O=C(O)[C@H]([C@H]1NCCS1)N1Cc2ccccc2C1 | . | 3.4%[10 µM] | . | .
COC(=O)c1ccc(S(=O)(=O)N2CCC(NC(=O)COc3ccc(F)cc3)CC2)cc1 | . | . | . | -0.2
CCn1c(C)nc2cc(C(=O)N/N=C/c3cccc(OC)c3O)ccc21 | 2µM* | -44.4%[10 µM] | 8.5% | 7.0
COc1ccccc1CNC(=S)NCCc1ccccc1 | -4.1% | 3.16µM* | 1.1% | 0.1
CC1CCN(C(=S)c2cn(Cc3ccccc3F)c3ccccc23)CC1 | 15.8µM* | -35.5% | 2.8% | -4.0
C/C(=C\CNc1ncnc2c1ncn2[C@@H]1O[C@@H](CO)[C@@H](O)[C@H]1O)CO | . | -31.2% | . | .
Cn1ccnc1C(=O)O[C@@H]1CCC[C@@]2(C(=O)N(Cc3ccccc3)c3ccccc32)[C@H]1NC(=O)CCc1ccccc1 | . | . | . | 0.2
CCSc1nnc(NC(=O)CSc2nc3c(c(=O)n2CC)SC(C)C3)s1 (stereo unspecified) | 12.6µM* | -24.3% | 4.7% | -1.4
O=C(c1ccc2c(c1)C(=O)N(CCCO)C2=O)c1ccc2c(c1)C(=O)N(CCCO)C2=O | -13.8% | -0.9% | -2.0% | 1.9
CC(=O)Oc1c(C)cc(O)c2ccccc12 | 14.1µM* | -106.5% | -0.3% | .
N#Cc1nc(Cc2ccccc2)oc1NCc1ccccc1Cl | 8.91µM* | -2.8% | -1.9% | -9.4
Cc1cccc(-n2ncc3c(NC(C)C)ncnc32)c1 | 11.2µM* | -41.4%[10 µM] | -0.2% | 3.6
COc1cccc(/C=N/NC(=O)c2c(C)nc3ccc(Br)cn23)c1O | 2.24µM* | -155.4% | 0.4% | -8.5
Oc1ccc(C(c2nnnn2C2CCCCC2)N2CCOCC2)cc1 (stereo unspecified) | 2.82µM* | . | 3.6% | -4.9
CCN1CCS/C1=C\C=C\C1=[N+](CC)CCS1 | 1.12µM* | -65.5% | -0.3% | -2.2
CCCSc1ccc2nc(-c3ccccc3)cn2c1 | -1.5% | -69.4%[10 µM] | 9.9% | -67.5*
C/C(=C\C(=O)c1cccnc1)Nc1ccc(O)cc1 | -1.7% | -19.5% | -2.6% | -60.7*
CN1/C(=C\C=C2/C(=O)Oc3ccccc3C2=O)C(C)(C)c2ccccc21 | 7.94µM* | . | 1.0% | -0.8
